In PubChem BioAssay AID1159580 (chemical genetic matrix, 2015):
Values joined by “and” are separate entries in the source; they are usually repeats but may differ in a detail not shown here. Identical values can stand only once. Screen size: about 5,500 compounds; about 2,000 (36%) were called active. Roughly 18% stayed inconclusive and do not appear here. Cut-off read from the data, not from the text of the source: active = normalized growth mostly below about 0.91 (no sharp cut-off); inconclusive = no clear call, values can overlap the other calls; inactive = mostly above about 0.92. The list shows a part of the results.

Test: chemical genetic growth profiling, strain panel (AID 1159580);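 note: tested at 20 µM; growth read once vehicle control cultures reached saturation at 30 °C; 1 = growth at the plate median or of vehicle wells; lower values mean less growth of the strain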
Conditions: S. cerevisiae deletion strains, growth OD

Measured: normalized growth

CCCC(C)C1(CC)C(=O)NC(=O)NC1=O (configuration not stated)
inactive: locus YAL013W, strain DEP1, active compounds read low 1.01 | locus YAL021C, strain ccr4, active compounds read low 0.996 | locus YAL026C, strain drs2, active compounds read low 1 | locus YAL030W, strain snc1, active compounds read low 1 | locus YBL061C, strain skt5, active compounds read low 1 | locus YBR009C, strain hhf1, active compounds read low 1.01 | locus YBR021W, strain FUR4, active compounds read low 1 | locus YBR023C, strain chs3, active compounds read low 1 | locus YBR171W, strain sec66, active compounds read low 1 | locus YBR229C, strain ROT2, active compounds read low 1.01 | locus YBR231C, strain swc5, active compounds read low 0.994 | locus YBR279W, strain paf1, active compounds read low 1 | locus YCL011C, strain gbp2, active compounds read low 1 | locus YCL016C, strain dcc1, active compounds read low 0.999 | locus YCL029C, strain bik1, active compounds read low 1.03 | locus YCL061C, strain MRC1, active compounds read low 1 | locus YCL069W, strain vba3, active compounds read low 0.998 | locus YCR088W, strain abp1, active compounds read low 0.996 | locus YDL005C, strain med2, active compounds read low 0.992 | locus YDL035C, strain GPR1, active compounds read low 1.03 | locus YDL040C, strain nat1, active compounds read low 1 | locus YDL074C, strain BRE1, active compounds read low 1.03 | locus YDL101C, strain DUN1, active compounds read low 1.02 | locus YDL134C, strain PPH21, active compounds read low 1.02 | locus YDL185W, strain tfp1, active compounds read low 1.02 | locus YDL192W, strain arf1, active compounds read low 1.02 | locus YDR001C, strain nth1, active compounds read low 0.998 | locus YDR069C, strain doa4, active compounds read low 1 | locus YDR101C, strain arx1, active compounds read low 1.01 | locus YDR137W, strain rgp1, active compounds read low 1.03 | locus YDR150W, strain NUM1, active compounds read low 1.02 | locus YDR159W, strain sac3, active compounds read low 0.995 | locus YDR162C, strain NBP2, active compounds read low 1.03 | locus YDR195W, strain ref2 0.982 | locus YDR297W, strain sur2, active compounds read low 1 | locus YDR318W, strain mcm21, active compounds read low 1.03 | locus YDR334W, strain swr1, active compounds read low 1.01 | locus YDR335W, strain msn5, active compounds read low 1 | locus YDR388W, active compounds read low 1.01 | locus YDR392W, strain spt3, active compounds read low 1.02 | locus YDR502C, strain sam2, active compounds read low 1.02 | locus YEL003W, strain gim4, active compounds read low 1.01 | locus YEL037C, strain rad23, active compounds read low 0.992 | locus YEL061C, strain CIN8 (second series), active compounds read low 1 | locus YEL061C, strain CIN8, active compounds read low 1.01 | locus YER015W, strain faa2, active compounds read low 1 | locus YER016W, strain bim1, active compounds read low 1.03 | locus YER110C, active compounds read low 1.01 | locus YER111C, strain swi4, active compounds read low 0.988 | locus YER155C, strain BEM2 (second series), active compounds read low 0.999 | locus YER155C, strain BEM2, active compounds read low 1.01 | locus YER167W, strain BCK2, active compounds read low 1.03 | locus YFR010W, strain ubp6, active compounds read low 1.01 | locus YGL078C, strain dbp3, active compounds read low 1.01 | locus YGL086W, strain mad1, active compounds read low 1.02 | locus YGL167C, strain pmr1, active compounds read low 1 | locus YGL173C, strain kem1, active compounds read low 0.993 | locus YGL227W, strain vid30, active compounds read low 0.99 | locus YGL240W, strain doc1, active compounds read low 0.989 | locus YGL248W, strain PDE1, active compounds read low 1.01 | locus YGL253W, strain hxk2, active compounds read low 1 | locus YGR078C, strain PAC10, active compounds read low 1.02 | locus YGR135W, strain pre9, active compounds read low 1 | locus YGR229C, strain SMI1, active compounds read low 1.02 | locus YGR252W, strain gcn5, active compounds read low 1.05 | locus YHR013C, strain ard1, active compounds read low 0.978 | locus YHR027C, strain rpn1, active compounds read low 1 | locus YHR030C, strain SLT2, active compounds read low 1.01 and 0.987 | locus YHR079C, strain IRE1 (second series), active compounds read low 1.02 | locus YHR079C, strain IRE1, active compounds read low 0.979 | locus YHR094C, strain hxt1, active compounds read low 1.01 | locus YHR129C, strain ARP1, active compounds read low 1 | locus YHR142W, strain chs7, active compounds read low 1 | locus YHR200W, strain rpn10, active compounds read low 1.02 | locus YIL066C, strain RNR3, active compounds read low 1.01 | locus YIL073C, strain SPO22, active compounds read low 1.08 | locus YIL125W, strain kgd1, active compounds read low 1.02 | locus YIR030C, strain dcg1, active compounds read low 1.02 | locus YJL092W, strain hpr5, active compounds read low 0.995 | locus YJL095W, strain BCK1 (second series), active compounds read low 1 | locus YJL095W, strain BCK1, active compounds read low 1.02 and 0.993 | locus YJL115W, strain asf1, active compounds read low 0.999 | locus YJL129C, strain trk1, active compounds read low 1.02 | locus YJL134W, strain LCB3, active compounds read low 1.01 | locus YJL154C, strain vps35, active compounds read low 1 | locus YJL164C, strain tpk1, active compounds read low 1.01 | locus YJL166W, strain qcr8, active compounds read low 1 | locus YJL168C, strain set2, active compounds read low 1.03 | locus YJL187C, strain SWE1 (second series), active compounds read low 1.01 | locus YJL187C, strain SWE1, active compounds read low 0.999 | locus YJR043C, strain POL32, active compounds read low 1.05 | locus YJR066W, strain TOR1, active compounds read low 0.954
